# In PubChem BioAssay (NCI):
# Compounds without any hit were thinned out: in the full panel of roughly 83,000, 20% have a hit.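 Plates (96-well) were seeded with cells, treated with compound at one concentration, and incubated for 48 hours before percent growth was determined.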 A number with no mark means an inactive call. Active and inactive are the calls of the source. The calls were made as follows: active = growth percent below 10; inactive = the rest.
# Tested on: MDA-MB-468 breast
# Experiment: NCI-60 one-dose screen, 48 h (100 = growth as untreated, 0 = no growth, -100 = all killed)
# Conditions: 10 µM unless noted
row,SMILES,growth
1,CC(C)(O)C#CC#CC(C)(C)O,97.7%
2,O=CNc1ccc2c(c1)Cc1cccc(NC=O)c1-2,14.5%
3,CNc1cccc2c1C(=O)c1cccc(N)c1C2=O,46.1%
4,COC(=O)/C=C1\SC(=Nc2cccc(Cl)c2)N(CCc2c[nH]c3ccccc23)C1=O,54.4%
5,CC1C2CCC(C2)C1COCCOCCO (stereo not given),102%
6,CCN(CC)CCN1C(=O)c2cccc3c(-c4ccc5c(c4)ncn5C4CCCCC4)ccc(c23)C1=O,-6.34% (active)
7,COc1cc2nc(Nc3cccc(Cl)c3)nc(N)c2cc1OC,26.8%
8,COc1cc(-c2cc(=O)oc3cc(O)ccc23)c(OC)c2c1OCO2,67.7%
9,C#Cc1ccc(-n2c(/C=C/c3ccc(Cl)c(F)c3)nc3ncccc3c2=O)cc1,-74.5% (active)
10,Cc1cc(Cl)cc(CN(Cc2ccccc2)Cc2c(O)ccc3ccccc23)c1O,102%
11,CCCCCCCCCCCCc1ccc(C(=O)/C=C/C(=O)O)cc1,-9.53% (active)
12,Cn1ccc2c1CC1CN(Cc3ccco3)C(=O)C1C2C(=O)O (stereo not given),104%
13,O=C(/C=C/c1ccco1)Nc1ncc(Cc2cc(Cl)ccc2Cl)s1,14.6%
14,Clc1ccc(Cc2nc3ccccc3s2)cc1,104%
15,Oc1[nH]c2ccc(Cl)cc2c1N=Nc1nc(N=Nc2c(O)[nH]c3ccc(Cl)cc23)nc(N2CCOCC2)n1,23.6%
16,COC1C(OC(N)=O)C(O)C(Oc2ccc3c(O)c(NC(=O)c4ccc(O)c(CC=C(C)C)c4)c(=O)oc3c2C)OC1(C)C (stereo not given),89%
17,c1ccc([I+]c2ccccc2)cc1,15.2%
18,C=C1C(=O)O[C@H]2[C@H]1CC/C(COC(=O)/C=C\C(=O)NCc1ccc(Cn3c(=O)sn(-c4ccc(C#N)cc4)c3=O)cc1)=C\CC[C@@]1(C)O[C@@H]21,-87.6% (active)
19,COc1ccc(/C=C/C(=O)c2c(O)c(C)c(O)c3c2OC2=CC(O)=C(C(C)=O)C(=O)[C@]23C)cc1,-40.1% (active)
20,CN(C)C(C)(C)CC(C)(C)C,116%

row,SMILES,growth
1,COc1cc2[nH]c(C(=O)c3cc(OC)c(OC)c(OC)c3)c(N)c2cc1C#CCO,25.6%
2,COc1ccc(CCNc2nc(SC)nc(-c3cccc([N+](=O)[O-])c3)c2C#N)cc1OC,84.8%
3,Nc1c(C(=O)Nc2cccc(Cl)c2Cl)sc2nc3c(cc12)C(=O)CCC3,71.8%
4,BrC(Br)(Br)c1cnc2ccccc2n1,-24.8% (active)
5,CCOC(=O)C(C(=O)OCC)C1CCCCC1,105%
6,Cc1[nH]n(-c2cccc(Cl)c2)c(=O)c1/C=C1\C=c2ccccc2=CC1=O,34.5%
7,O=C1C=CC(=O)N1c1cccc(N2C(=O)C=CC2=O)c1,51.5%
8,CC(C)(C)n1cc(-c2ccnc(NCCNS(=O)(=O)c3ccc(C(F)(F)F)cc3)c2)c(-c2ccccc2)n1,89.1%
9,O=C(/C=C/C12c3ccccc3C(c3ccccc31)C1C(=O)NC(=O)C12)c1ccc(Cl)cc1Cl (stereo not given),23.8%
10,CCC1=Cc2cc(OC)ccc2OC12C=Cc1cc(OC)ccc1O2 (stereo not given),69.6%
11,Cn1cc(-c2nc(-c3c[nH]c4c(Cl)nccc34)cs2)c2cc(Br)ccc21,19.9%
12,Clc1ccccc1-c1nc(Nc2nc3ccccc3s2)nc(C(Cl)(Cl)Cl)n1,-24.6% (active)
13,CC(=O)c1ccc2c(ccc3ccccc32)c1,95.5%
14,CC(C)[C@@]12C[C@@H](OC(=O)COC(=O)c3ccccc3)[C@@](C)(O1)[C@@H]1CC[C@@H](C)[C@H]1[C@@H]2OC(=O)/C=C/c1ccccc1,85.4%
15,COC(=O)c1ccc(Cn2cnc3c(N)ncnc32)cc1,106%
16,CC(=O)OCCOc1cc(Cl)c(Cl)cc1Cl,93.9%
17,CN(C)CCOc1nc2c3ccncc3cc(-c3cccc(Cl)c3)c2c2cnccc12,38.3%
18,O=S(=O)(NCCCNc1cc(-c2cn(-c3ccccc3)nc2-c2cccc(O)c2)ccn1)c1ccccc1,4.3% (active)
19,Clc1ccc(/C=N\N=C\c2ccc(Cl)c(Cl)c2)cc1Cl,78.5%
20,NCCCNc1nc2ccccc2c2c(=O)c3cc(F)cc(F)c3sc12,70.3%
